# Bioassay records (PubChem BioAssay)
# VACV Venus inh: qHTS for Stage-Specific Inhibitors of Vaccinia Orthopoxvirus: Venus Reporter Primary qHTS | Vaccinia virus Venus reporter expression, fluorescence | Potency, µM (titrated, usually from 36.5 µM), for inactives: at the top dose activity change, negative = inhibition, usual class: inhibitors | actives 0.46% (n = 330,000); calls by dose curve; tested in A549 cells; note: % is set by controls: 0 for no effect and ±100 for the full control effect; nearly all actives have a fitted effect of over 30% in size
# AMA1-RON2 inh: qHTS for Inhibitors of AMA1-RON; Towards Development of Antimalarial Drug Lead: Primary Screen | Plasmodium falciparum AMA1 (3D7) - RON2 peptide interaction | AlphaScreen AMA1-biotinylated RON2 peptide binding | Potency, µM (series often up to 58.2 µM), without a hit: at the top dose activity change, negative = inhibition, hits mostly inhibitors | actives 0.2% (n = 360,000) | AID 720542, 2013;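 note: 0% = vehicle wells and -100% = peptide control; nearly all actives have a fitted effect of over 45% in size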
#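 AMA1 (3D7) with his tag at 25 nM final met compounds first, then biotinylated RON2 peptide at 25 nM; detection used donor plus acceptor beads, 10 µg/mL apiece, read by AlphaScreen after 30 min at room temperature.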
# Vaccinia mCherry: qHTS for Stage-Specific Inhibitors of Vaccinia Orthopoxvirus: mCherry Reporter Primary qHTS; AID 720579, 2013; Vaccinia virus mCherry reporter infection, fluorescence; Potency, µM (top dose mostly 36.5 µM), without a hit: top-dose activity change, negative = inhibition, hits mostly inhibitors; actives 0.63% (n = 310,000); calls by dose curve; tested in A549 cells; note: % is set by controls: 0 for no effect and ±100 for the full control effect; nearly all actives have a fitted effect of over 35% in size
# AmpC detergent: qHTS Inhibitors of AmpC Beta-Lactamase (assay with detergent); P00811; AmpC hydrolysis of nitrocefin, absorbance 480 nm, 0.01% Triton; Potency, µM (series often up to 114 µM), for inactives: at the top dose activity change, negative = inhibition, most hits filed as inhibitors; actives 0.041% (n = 370,000); AID 485294, 2010;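 note: 0% = no-compound wells and -100% = no-enzyme wells; nearly all actives have a fitted effect of over 25% in size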
# Target sequence (P00811 whole entry, looked up): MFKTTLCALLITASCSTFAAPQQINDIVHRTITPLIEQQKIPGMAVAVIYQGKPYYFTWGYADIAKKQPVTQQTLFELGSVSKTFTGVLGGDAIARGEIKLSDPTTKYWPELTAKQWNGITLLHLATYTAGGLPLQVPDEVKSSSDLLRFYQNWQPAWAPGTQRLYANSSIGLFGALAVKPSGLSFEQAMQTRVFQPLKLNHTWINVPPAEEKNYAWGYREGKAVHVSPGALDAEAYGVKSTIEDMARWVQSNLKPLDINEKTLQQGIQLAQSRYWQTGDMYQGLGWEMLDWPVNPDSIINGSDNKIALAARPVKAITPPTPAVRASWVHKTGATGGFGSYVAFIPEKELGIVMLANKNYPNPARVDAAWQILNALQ
#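 20 mM phosphate pH 7.0 + 0.01% (detergent screen) or 0.0001% Triton X-100; 5.3 nM AmpC reagent; cpd preinc 15 min RT; nitrocefin (800 uM stock) to start; A480 q20 s × 4 min; Activity was normalised to no-enzyme and no-compound control wells.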
# AmpC no deterg: qHTS Inhibitors of AmpC Beta-Lactamase (assay without detergent); P00811; AmpC nitrocefin hydrolysis, absorbance 480 nm, 0.0001% Triton; Potency, µM (titrated, usually from 57.1 µM), for the others: top-dose activity change, negative = inhibition, most hits filed as inhibitors; actives 0.52% (n = 330,000);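 note: plate controls were no compound for no effect and no enzyme for full effect; nearly all actives have a fitted effect of over 20% in size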
#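 20 mM phosphate pH 7.0 + 0.01% (detergent screen) or 0.0001% Triton X-100; 5.3 nM AmpC reagent; cpd preinc 15 min RT; nitrocefin (800 uM stock) to start; A480 q20 s × 4 min; Activity was normalised to no-enzyme and no-compound control wells.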
# SARS PLpro yeast: qHTS of Yeast-based Assay for SARS-CoV PLP. S. cerevisiae expressing SARS-CoV PLpro, growth rescue. Potency, µM (highest dose often 32.9 µM), without a hit: top-dose activity, positive = growth rescue, hits mostly activators. actives 0.19% (n = 330,000). AID 485353, 2010; calls by dose curve; note: 0% is about no effect; nearly all actives have a fitted effect of over 55% in size
# * = called active by the depositor; i = inactive; ? = inconclusive; · = no result shown; ! = not active in a repeat; [ ] = remark or other dose. Only some compounds are listed: those with a hit (about 1.3% of all), similar ones and a draw of the others. Unless noted, calls come from the whole dose curve; as a rule, active = well fitted curve in the direction sought with a large enough effect; inconclusive = small, poorly fitted or top-dose-only effect, or another doubt; inactive = no such curve, though single readings can be large; an effect the other way counts as inactive or inconclusive. Potency is the fitted concentration of half-maximal effect.
SMILES,VACV Venus inh,AMA1-RON2 inh,Vaccinia mCherry,AmpC detergent,AmpC no deterg,SARS PLpro yeast
Cc1cc(C)cc(-n2ccn(Cc3ccc(F)cc3)c(=O)c2=O)c1,-9%,·,-11%,8%,·,·
Oc1ccc(/C=N/n2c(-c3ccco3)csc2=Nc2cccnc2)c(O)c1,10µM*,46%,10µM*,0%,-52%,-10%
CCN(CC)C1CCN(C(=O)c2cnn(-c3nccc(-c4ccccc4OC)n3)c2-c2ccco2)C1 (stereo not given),-14%,·,i,·,·,·
Oc1ccc(-c2csc(Nc3ccc4c(c3)OCO4)n2)c(O)c1,?,47%,?,·,·,·
COc1ccccc1N1CCN(c2ncnc3c2cnn3-c2cc(Cl)ccc2C)CC1,10µM*,·,10µM*,5%,·,·
COc1ccccc1N1CCN(c2ccnc3cc(Cl)ccc23)CC1,-28%,-19%,11µM*,-5%,134%,-9%
Nc1cc(Cl)c2nonc2c1[N+](=O)[O-],10µM*,-20%,10µM*,-10%,-15%,6%
C(=N\Nc1ncnc2sc3c(c12)CCC3)/c1ccncc1,10µM*,12%,11µM*,?,2%,-17%
Cc1ccccc1N=Nc1ccc(O)c2ncccc12,?,26%[11.6 µM],3.5µM*,-8%,-19%,3.5µM*
CCOc1ccc(NC(=O)C2CCCN(S(=O)(=O)c3c(C)noc3/C=C/N(C)C)C2)cc1 (stereo not given),-4%,·,-9%,4%,·,·
C/C=C/C(=O)OCC(=O)Nc1cc([N+](=O)[O-])ccc1Cl,?,3%,11µM*,-3%,-17%,7%
C1CCC(C(CC2CCCCN2)C2CCCCC2)CC1 (stereo not given),13µM*,8%,11µM*,0%,125%,-5%
COc1ccc(OCC(=O)Nn2c(-c3ccc(C)cc3)nc3ccccc3c2=O)cc1,-3%,8%,-15%,0%,-14%,22%
Cc1ccc(C(=O)Nc2cccc(-c3nc(CNC(=O)c4cccc(N(C)C)c4)c(C)o3)c2)s1,-14%,·,-26%,·,·,·
COc1ccc2nc(SCC(=O)NCc3ccccc3)[nH]c2c1,·,12%,·,0%,-21%,-9%
Cc1nn(Cc2ccc(Cl)c(Cl)c2)c(C)c1NC(=O)c1cc(CC(C)C)on1,?,-1%,11µM*,?,79%,-2%
COc1ccc(C(C(=O)NCC2CCCO2)N(C(=O)CNC(=O)c2ccco2)c2cc(C)ccc2C)cc1OC (stereo not given),-7%,0%,-14%,?,118%,3%
CCCCCCCCCCCCCCCC[n+]1ccc(/C=N/O)cc1,10µM*,-8%,11µM*,-3%,152%,-58%
CCCCCCCCCCCCCCCC[n+]1ccccc1,14µM*!,11%,13µM*!,·,·,·
O=C1Cc2c([nH]c3ccc([N+](=O)[O-])cc23)-c2ccccc2N1,?,-5%,1.3µM*,·,·,·
CN(C)[C@@H]1C(=O)C(C(N)=O)=C(O)[C@@]2(O)C(=O)C3=C(O)c4c(O)cccc4[C@@](C)(O)[C@H]3[C@H](O)[C@@H]12,-2%,1µM*,i,?,-23%,13%
COc1cc(NC(=O)COC(=O)C=C(C)C)c(C)cc1[N+](=O)[O-],-7%,-7%,-2%,-8%,-31%,-4%
COc1ccc(CN2CCOc3c(cc(-c4cccc(OC)n4)cc3OC)C2)c(O)c1,0%,·,i,·,·,·
CC(C)c1ccc(/C=C(\c2nc3ccccc3[nH]2)S(=O)(=O)c2ccccc2)cc1,10µM*,-22%,8.9µM*,?,-50%,-3%
CN1CCN(c2ccnc(N(C)CCCCCCN)n2)CC1,-15%,·,-12%,·,·,·
SMILES,VACV Venus inh,AMA1-RON2 inh,Vaccinia mCherry,AmpC detergent,AmpC no deterg,SARS PLpro yeast
CCOc1ccc(NCc2nnc(SCC(=O)Nc3nc(-c4ccccc4)cs3)n2-c2ccccc2)cc1,?,-5%,11µM*,-13%,-24%,10%
Cc1noc(C)c1CSCC(=O)Nc1ccccc1N1CCCCC1,·,·,·,-2%,18%,-4%
CCCCCCC[n+]1ccc(-c2cc[n+](CCCCCCC)cc2)cc1,?,1%,?,-11%,34%,-29%
O=C(CCNS(=O)(=O)c1cccs1)Nc1nccs1,-22%,-6%,-11%,0%,-16%,7%
C/C=C/C(=O)OCC(=O)Nc1cc(OC)c([N+](=O)[O-])cc1C,7.9µM*,-4%,5.6µM*,1%,-15%,-1%
Cc1ccc2nc(-c3ccc(O)c(O)c3)cn2c1,-13%,3.5µM*,-4%,-2%,-28%,-3%
C/C=C(/C)C(=O)OC1CC(C)(C)C[C@H]2C3=CC[C@@H]4[C@@]5(C)CCC(O[C@@H]6O[C@@H](C(=O)O)[C@@H](O)C(O[C@@H]7OC[C@H](O)[C@@H](O)[C@@H]7O[C@@H]7OC(CO)C(O)[C@@H](O)[C@@H]7O)C6O[C@@H]6OC(CO)C(O)C(O)C6O)[C@@](C)(CO)[C@@H]5CC[C@]4(C)[C@]3(C)CC(O)[C@@]12CO (stereo not given in full),13µM*,-1%,?,·,257%,-4%
C=C(C)Cn1c(C)cc(C)c(S(=O)(=O)c2ccc(C)cc2)c1=O,-13%,?,i,5%,-3%,-2%
COc1ccc(CNC(=S)Nc2ccc(-c3ccccc3)cc2)cc1,-13%,2%,-5%,-7%,14µM*,-2%
Cc1ccc(Cl)cc1-n1ncc2c(N3CCCCCC3)ncnc21,-20%,·,?,-1%,·,·
CC(C)CN(C(=O)c1ccc2c(c1)OCCO2)c1c(N)n(Cc2ccccc2)c(=O)[nH]c1=O,-9%,-6%,-1%,0%,-25%,·
CCOc1ccc(NCc2nnc(SCc3ccc(Cl)cc3)n2-c2ccccc2)cc1,?,32µM*,-19%,-11%,30%,-29%
CC1CCC(C)(NS(=O)(=O)OCC(Cl)(Cl)Cl)CC1 (stereo not given),-23%,-2%,i,?,-38%,-7%
O=C1C(Cl)=C(N2CCCCC2)C(=O)C(Cl)=C1c1cnc(N2CCCCC2)s1,·,8.9µM*,·,-7%,-52%,-6%
Cn1ccc2c(N(Cc3ccccc3)Cc3ccccc3)cc3c(c21)C1CCC3C1 (stereo not given),-6%,?,13%,·,·,·
CC(=O)Nc1ccc(NC(=O)Cn2cc3c(n2)CCCCC3)cc1,-6%,·,-4%,12%,·,·
